# Source: PubChem (National Center for Advancing Translational Sciences (NCATS))
# KB-3-1 cytotox = KB-3-1 parental cell cytotoxicity | Potency, µM (highest dose often 46.1 µM), hits mostly cytotoxic | KB-3-1 viability, CellTiter-Glo ATP luminescence, 72 h | 400,000 tested, 1.4% active; note: potency is the fitted concentration of half-maximal effect; % is set by controls: 0 for no effect and ±100 for the full control effect; nearly all actives have a fitted effect of over 60% in size
#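 Screening of KB-3-1 cells (DMEM, 10% FBS, phenol-red free) ran from lowest to highest compound concentration; after 72 h at 37 °C viability was read luminescently and curves fitted.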
# IL-1B inflam inh = inhibitors of inflammasome signaling (IL-1 beta secretion); THP-1 LPS/ATP IL-1B secretion, AlphaLISA, 16 h; hits give low values; 360,000 tested, 4.7% active; AID 743279; activity change, % at 57.5 µM; in the data active = activity change below about -50%; inconclusive = mostly about -30% to -49%; note: % is set by controls: 0 for no effect and ±100 for the full control effect
#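 THP-1 cells pretreated 1 hr with compounds (up to 57.5 uM final), then stimulated with LPS (250 ng/mL final) plus ATP (1.25 mM final); secreted IL-1B measured by AlphaLISA after 16 hr, decreased signal indicating inhibition.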
# SW480 rerep = DNA re-replication induction in SW480 cells | Potency, µM (top dose mostly 46.1 µM), for inactives: at the top dose re-replication activation, most hits filed as activators | 340,000 tested, 1.8% active | SW480 DNA re-replication, Hoechst DNA content imaging, 48 h; note: potency is the fitted concentration of half-maximal effect; % of control where 0% means no effect; nearly all actives have a fitted effect of over 55% in size
#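 Image-based DNA-content assay: after two days of treatment, nuclei were labelled with the DNA dye Hoechst and imaged, and hits were compounds raising the count of nuclei showing high fluorescence intensity.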
# KB-V1 cytotox = KB-V1 MDR subline cytotoxicity; KB-V1 MDR cells viability, CellTiter-Glo, 72 h; AID 1347076; 400,000 tested, 3.4% active; Potency, µM (top dose mostly 46.1 µM), usual class: cytotoxic; note: potency is the fitted concentration of half-maximal effect; % is set by controls: 0 for no effect and ±100 for the full control effect; nearly all actives have a fitted effect of over 60% in size
#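 KB-V1, DMEM (no phenol red) + 10% FBS; cpd pin-transferred, titration series; 72 h, 37 degrees C; CellTiter-Glo, luminescence. Data normalized, curve-fit.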
# MCF10A rerep = DNA re-replication induction in MCF 10a cells | MCF 10A DNA re-replication, Hoechst nuclear intensity, 48 h | Potency, µM (series often up to 46.1 µM), without a hit: at the top dose activity, positive = re-replication, most hits filed as activators | 350,000 tested, 2.9% active | AID 624296; note: potency is the fitted concentration of half-maximal effect; % of control where 0% means no effect; nearly all actives have a fitted effect of over 50% in size
# The depositor's hits bear a star; i = inactive; ? = inconclusive; . = not tested or not shown. A selection: hits, their analogues and other compounds. The true share with any hit is near 9.9%. Unless noted, calls come from the whole dose curve; as a rule, active = well fitted curve in the direction sought with a large enough effect; inconclusive = small, poorly fitted or top-dose-only effect, or another doubt; inactive = no such curve, though single readings can be large; an effect the other way counts as inactive or inconclusive.
SMILES,KB-3-1 cytotox,IL-1B inflam inh,SW480 rerep,KB-V1 cytotox,MCF10A rerep
COc1cc(/C=C/C(=O)Nc2cccc(S(=O)(=O)N3CCOCC3)c2)ccc1OCC#N,i,-53.8*,4.3%,i,-2.2%
Clc1ccc(-c2nnc3c4ccccc4nc(N4CCOCC4)n23)cc1Cl,i,0.0,-12.5%,2.59µM*,?
COc1ccc(S(=O)(=O)N2Cc3ccccc3CC2C(=O)Nc2nccs2)cc1 (centres undefined),i,15.8,-9.1%,20.6µM*,1.8%
CCC1CN(C(=O)NCc2ccc(C)cc2)c2cc(Cl)ccc2O1 (centres undefined),i,-25.9,4.6%,?,6.1%
CCOC(=S)SCC(=O)Nc1nc(-c2ccccc2)cs1,6.51µM*,?,?,?,20.6µM*
COc1ccccc1NC(=O)NC1(C(=O)N2CCC(C)CC2)CCCCC1,i,-2.4,5.3%,i,-0.6%
Cc1ccc(-c2cc(C(=O)Nc3ccccc3C)c3ccccc3n2)o1,i,5.4,1.4%,i,?
Cc1ccccc1C(=O)Nc1ccccc1-c1nnn(CC(=O)Nc2ccc3c(c2)OCCO3)n1,?,32.1,13.6%,3.66µM*,23.1µM*
CCCCCc1cc(=O)oc2c(C(CCN3CCCCC3)c3cc(OC)c(OC)c(OC)c3)c(OC)cc(OC)c12 (centres undefined),?,-3.4,-12.7%,?,-2.8%
COc1cccc(Nc2nc(N)c([N+](=O)[O-])c(NCc3ccccc3)n2)c1,?,-27.0,-5.5%,?,7.4%
O=C(CSc1ncnc2c1cnn2-c1ccc(F)cc1)NCC1CCCO1 (centres undefined),i,-17.0,?,i,4.8%
CCCCNC(=S)Nc1ccc([N+](=O)[O-])cc1,?,-74.3*,-3.6%,?,18.4µM*
Cc1ccc(OCC(=O)NC(=S)Nc2ccc(Br)cn2)cc1C,i,105.4,-17.2%,i,28.5%
CCC(Cc1c(I)cc(I)c(O)c1I)C(=O)O (centres undefined),.,.,0.3%,.,1.7%
CCOc1ccc(S(=O)(=O)N2CCCC(C(=O)NCc3cccnc3)C2)cc1 (centres undefined),.,12.0,7.5%,.,4.2%
COc1ccc2c(c1)C(=O)N1[C@H]3c4cc(C)ccc4OC[C@@H]3[C@H](c3ccccc3)[C@]1(C)C(=O)N2,?,-65.9*,?,?,14.6µM*
COc1cc(CNC(C)C23CC4CC(CC(C4)C2)C3)ccc1OCC(=O)NC(C)(C)C (centres undefined),?,-88.0*,?,?,17.9%
O=C(NCC(c1cccnc1)N1CCc2ccccc2C1)C(=O)Nc1ccc(Cl)cc1 (centres undefined),i,.,.,?,.
O=C(CSc1ncnc2c1nnn2Cc1ccccc1)NC1CCCCC1,i,-94.8*,?,i,23.1µM*
O=C(NCC(c1ccco1)N1CCCC1)c1cn(-c2ccccc2)nc1-c1ccc(F)cc1 (centres undefined),i,-9.4,?,i,20.6µM*
COc1ccc(NC(=O)CN(C)C(=O)c2cccc(S(=O)(=O)N3CCCc4ccccc43)c2)cc1,i,8.6,10.4%,i,0.2%
Cc1ccc(-c2nnnn2-c2ccc(C)cc2)cc1,i,7.5,-31.6%,i,-1.2%
CC(=O)Nc1nonc1-c1nc2ccccc2n1Cc1ccccc1,14.6µM*,16.6,?,16.4µM*,?
CSCCC(NC(=O)c1ccc(Cl)c([N+](=O)[O-])c1)C(=O)N1CCN(C/C=C/c2ccccc2)CC1 (centres undefined),i,-103.3*,1.6%,i,18.4µM*
CCOC(=O)n1c(=O)oc2cc(S(=O)(=O)N3CCCCC3)ccc21,i,10.2,-6.5%,23.1µM*,?
SMILES,KB-3-1 cytotox,IL-1B inflam inh,SW480 rerep,KB-V1 cytotox,MCF10A rerep
COc1ccc(N(CC(=O)NC2CC2)S(=O)(=O)c2ccccc2)cc1,i,20.2,-16.9%,i,-1.6%
Cc1cc(C)c2nc(N(CCCN(C)C)C(=O)c3ccc(S(=O)(=O)N4CC(C)OC(C)C4)cc3)sc2c1 (centres undefined),i,-95.8*,?,i,9.3%
CCOC(=O)c1ccc(Nc2c(CC)c(C)nc3ncnn23)cc1,i,-0.3,1.2%,23.1µM*,?
Cc1ccc(Nc2nc(-c3c(C)nc4ncccn34)cs2)cc1,0.0058µM*,-98.4*,0.058µM*,0.326µM*,?
Cc1ccc(C(=O)Nc2ncc(C)s2)o1,i,-2.0,-10.8%,i,20.4%
COCCOC(=O)/C(=C\c1cc(C(C)(C)C)c(O)c(C(C)(C)C)c1)C(C)=O,i,-7.5,?,i,3.26µM*
O=S(=O)(c1ccccc1F)N1CCN(CCc2ccccc2)CC1,i,-16.8,-1.6%,?,?
Cc1ccc(-c2csc(=Nc3cccnc3)n2CCCN2CCCC2=O)cc1C,?,-51.0*,9.5%,?,24.6%
C=C(C)C1CC=C(C)/C(=N\NC(=S)Nc2ccc(C)cc2)C1 (centres undefined),?,-5.0,?,16.4µM*,?
O=C(Nc1ccc(N2CCOCC2)c(S(=O)(=O)Nc2ccccc2Cl)c1)c1ccccc1,?,-2.2,-0.7%,i,5.2%
CC(C)(C)C1=CC(O)(c2ccccc2)C=C(C(C)(C)C)C1=O,i,6.5,-0.5%,i,5.17µM*
Cc1cc(F)ccc1N1CCC(N2CCN(CCC(C)C)C(CCO)C2)CC1 (centres undefined),i,-66.0*,24.8%,?,?
CCC1(c2ccc(Cl)cc2)NC(=O)N(CC(=O)NC2CCCC(C)C2C)C1=O (centres undefined),i,-52.8*,4.11µM*,i,67.1%
CSc1ncccc1C(=O)OCC(=O)NCc1ccc2c(c1)OCO2,i,21.8,-3.5%,i,7.5%
Cc1ccccc1NS(=O)(=O)c1ccc2c(c1)CCC(=O)N2,i,.,.,i,.
COc1ccccc1N1CCN(c2nc(C)nc3c2oc2ccccc23)CC1,1.41µM*,-10.0,?,1.12µM*,?
Cc1ccc2c(C)c(C(=O)N3CCN(Cc4ccc5c(c4)OCO5)CC3)oc2c1C,?,-77.5*,-2.0%,?,24.6%
COCc1ccc(-c2c(-c3ccsc3)oc(=O)c3cc(OC)c(OC)cc23)cc1,?,8.1,1.4%,?,3.66µM*
COC(=O)CNC(=O)c1cc(-c2ccncc2)nc2c(C)c(Cl)ccc12,i,-99.7*,-1.6%,i,3.2%
COc1ccc(-c2ccc(=O)n(Cc3cccc(Cl)c3)n2)cc1,i,-51.1*,-18.4%,i,-1.8%
c1ccc2oc(-c3[nH]ncc3CN3CCC(N4CCSCC4)CC3)cc2c1,i,.,-6.3%,i,23.1µM*
